Laboratory results: PubChem BioAssay (EPA / NIEHS)
Active and inactive are the calls of the source. How the source made its calls: active means hit-call score of the fitted dose curve at least 0.9, where 1 is the maximum; inactive means score below 0.9.

Assay: BSK_KF3CT_SRB: Viability Assessment in the BioMAP Diversity Plus: KF3CT Assay (AID 2283069);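 further: total protein by sulforhodamine B staining as a cytotoxicity measure; read 24 h after compound addition; fitted for both signal gain and loss against DMSO baseline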
Settings: primary human keratinocytes with fibroblasts
Method in brief: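 Human primary keratinocyte plus foreskin fibroblast co-culture exposed to chemicals for 24 h. Total protein measured by 0.1% sulforhodamine B staining after 10% TCA fixation, read at 560 nm; bidirectional fitting versus DMSO baseline.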

Row | SMILES | outcome | AC50
1 | O=C(O)[C@H](O)[C@@H](O)C(=O)O | inactive | –
2 | FC(F)(F)COC(OCC(F)(F)F)OCC(F)(F)F | inactive | –
3 | OCCNCCO | inactive | –
4 | Cn1cc[nH]c1=S | inactive | –
5 | O=C(O)c1cccc(C(=O)O)c1 | inactive | –
6 | CCCCCCCC1CCC(=O)O1 (centres undefined) | inactive | –
7 | c1ccc2ncccc2c1 | inactive | –
8 | OC(O)(C(F)C(O)(O)C(F)(F)F)C(F)(F)F | inactive | –
9 | CCc1ccc(O)c(C(C)(C)C)c1 | – | 35.7 µM (active)
